HEK cytotox: Cytotoxic Profiling in HEK 293 Cell Line of Diverse Libraries Using Quantitative High-Throughput Screening; Potency, µM (highest dose often 115 µM), without a hit: at the top dose activity change, negative = cytotoxicity, usual class: inhibitors; HEK 293 viability, ATP luminescence (CellTiter-Glo), 48-72 h; 94,000 compounds, 6.6% hits; further: on the % scale 0 is the no-effect control and ±100 the full control effect; nearly all actives have a fitted effect of over 60% in size
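HEK 293 cells seeded at 250 cells/well were exposed to compound for 48 or 72 hr at 37 degree Celsius. Viability taken as ATP content by CellTiter-Glo luminescence.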
NIH3T3 tox: Cytotoxic Profiling in NIH 3T3 Cell Line of Diverse Libraries Using Quantitative High-Throughput Screening; 94,000 compounds, 4.3% hits; NIH 3T3 viability, CellTiter-Glo ATP luminescence, 48-72 h; Potency, µM (doses to about 96.7 µM), inactives show at the highest dose activity change, negative = cytotoxicity, hits mostly inhibitors; further: on the % scale 0 is the no-effect control and ±100 the full control effect; nearly all actives have a fitted effect of over 55% in size
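NIH 3T3 cells at 400 cells/well received 23 nL of compound by pintool and were incubated 48 or 72 h at 37 °C. Viability was read as ATP-coupled CellTiter-Glo luminescence.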
FLuc inh-1: Firefly luciferase inhibition profiling of diverse chemical library using quantitative high-throughput screening; Luciferin 4-monooxygenase (Photinus pyralis), P08659; purified P. pyralis luciferase, luminescence, biochemical; Potency, µM (series often up to 115 µM), hits mostly inhibitors; 76,000 compounds, 2.5% hits; further: on the % scale 0 is the no-effect control and ±100 the full control effect; nearly all actives have a fitted effect of over 65% in size
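Cell-free enzyme assay, 10nM P. pyralis luciferase, luciferin and ATP each at 10uM. Inhibition profiled over a 6-point titration, read as luminescence.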
hNpr1 antagonist: Natriuretic polypeptide receptor (hNpr1) antagonism - Primary qHTS; Atrial natriuretic peptide receptor 1 (Homo sapiens), P16066; HEK293 hNpr1 GloSensor cGMP, ANP-stimulated luminescence; Potency, µM (doses to about 46.3 µM), for inactives: top-dose activity change, negative = inhibition, most hits filed as inhibitors; 76,000 compounds, 1.6% hits; AID 1347048, 2019; calls by dose curve; further: on the % scale 0 is the no-effect control and ±100 the full control effect; nearly all actives have a fitted effect of over 60% in size
Target sequence (P16066 whole entry, looked up): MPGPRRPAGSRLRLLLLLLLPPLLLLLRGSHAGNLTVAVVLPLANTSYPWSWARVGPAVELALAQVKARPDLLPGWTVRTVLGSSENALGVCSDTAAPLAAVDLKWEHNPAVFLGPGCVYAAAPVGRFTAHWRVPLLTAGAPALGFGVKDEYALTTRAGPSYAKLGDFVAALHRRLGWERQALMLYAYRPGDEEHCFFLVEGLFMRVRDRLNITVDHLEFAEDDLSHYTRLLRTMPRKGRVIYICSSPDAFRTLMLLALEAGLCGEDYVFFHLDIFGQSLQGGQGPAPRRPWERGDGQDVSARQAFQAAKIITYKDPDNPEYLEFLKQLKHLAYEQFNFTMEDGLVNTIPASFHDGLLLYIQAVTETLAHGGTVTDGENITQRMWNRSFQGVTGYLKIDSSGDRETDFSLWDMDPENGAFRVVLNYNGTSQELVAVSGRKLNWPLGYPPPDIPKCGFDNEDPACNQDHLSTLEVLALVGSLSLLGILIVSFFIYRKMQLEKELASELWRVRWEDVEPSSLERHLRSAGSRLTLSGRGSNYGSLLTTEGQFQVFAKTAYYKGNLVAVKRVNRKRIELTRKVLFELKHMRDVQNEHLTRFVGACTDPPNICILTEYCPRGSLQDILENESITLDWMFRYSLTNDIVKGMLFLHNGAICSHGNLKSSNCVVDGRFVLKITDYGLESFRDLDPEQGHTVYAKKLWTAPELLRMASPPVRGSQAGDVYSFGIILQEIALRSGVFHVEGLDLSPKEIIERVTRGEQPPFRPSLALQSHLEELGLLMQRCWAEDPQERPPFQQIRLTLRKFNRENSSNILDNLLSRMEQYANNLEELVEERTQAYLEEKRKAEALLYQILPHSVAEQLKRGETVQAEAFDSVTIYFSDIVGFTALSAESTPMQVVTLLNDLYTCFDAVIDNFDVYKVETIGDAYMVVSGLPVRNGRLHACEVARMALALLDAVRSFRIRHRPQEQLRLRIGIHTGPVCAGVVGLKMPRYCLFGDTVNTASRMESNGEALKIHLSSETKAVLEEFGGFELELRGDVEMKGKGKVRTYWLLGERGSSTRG
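Compound pre-incubated 30 min at room temperature on GloSensor-loaded HEK293 cells stably carrying hNpr1 and the pGS-40F cGMP biosensor. Stimulation uses hNppA at 0.1 nM final; luminescence is taken at baseline and 20 min post-agonist.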
FLuc SDR -ATP: Firefly luciferase (FLuc-C-HiBiT) SDR gain of signal screen - without ATP | shares compounds with FLuc inh-1 | Purified FLuc-C-HiBiT, Nano-Glo HiBiT luminescence, no ATP | Potency, µM (highest dose often 32.7 µM), for the others: at the top dose activation (signal gain), hits mostly activators | 1,300 compounds, 7.8% hits; further: nearly all actives have a fitted effect of over 55% in size
FLuc SDR ATP: Firefly luciferase (FLuc-C-HiBiT) SDR gain of signal screen - plus ATP | shares compounds with FLuc inh-1 | purified FLuc-C-HiBiT + ATP, HiBiT complementation luminescence | Potency, µM (titrated, usually from 32.7 µM), without a hit: at the top dose activation (gain of signal), actives largely listed as activators | 1,300 compounds, 8.7% hits;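 further: signal reports ligand binding via conformational change of the enzyme rather than luciferase catalysis; % of control where 0% means no effect; nearly all actives have a fitted effect of over 55% in size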
FLuc inh-2: Firefly luciferase (FLuc-C-HiBiT) enzymatic inhibition screen - Functional assay. shares compounds with FLuc inh-1. purified FLuc-C-HiBiT enzyme, luciferin luminescence. Potency, µM (titrated, usually from 32.7 µM), inactives show at the highest dose activity change, negative = inhibition, actives largely listed as inhibitors. 1,300 compounds, 42% hits. AID 1963320, 2024; further: on the % scale 0 is the no-effect control and ±100 the full control effect; nearly all actives have a fitted effect of over 70% in size
* hit, by the source's call; [ ] = dose if it differs, or a comment. This is a sample that favours compounds with a hit; in the whole collection about 11% have one here. Unless noted, the call rests on the fitted dose curve; in most records, active means well fitted curve in the direction sought with a large enough effect; inconclusive means small, poorly fitted or top-dose-only effect, or another doubt; inactive means no such curve, though single readings can be large; an effect the other way counts as inactive or inconclusive. Potency means the concentration at half of the fitted maximal effect.

`O=C(c1cc(-c2ccsc2)c2nncn2n1)N1CCOCC1` gave HEK cytotox -7%[172 µM] and NIH3T3 tox inconclusive.
For CN1CCN(c2ccc(-c3nccc4c(=O)cc(N(C)c5ccccc5)oc34)cn2)CC1 the results were HEK cytotox inconclusive, NIH3T3 tox inconclusive, FLuc inh-1 inconclusive and hNpr1 antagonist -1%[70.6 µM].
For Cc1nnc2ccc(N3CCC(NC(=O)c4cccc(Cl)c4)C3)nn12 (centres undefined) the results were HEK cytotox -22% and NIH3T3 tox inconclusive.
Screening Cc1cc(C(=O)NCC(=O)N2CCCCCNC(=O)CC2c2ccccc2)nn1C (centres undefined) returned HEK cytotox 0%, NIH3T3 tox -11%, FLuc inh-1 inactive and hNpr1 antagonist 2%.
Screening c1ccc(Nc2ncc(-c3ccccc3)o2)cc1 returned FLuc SDR -ATP inconclusive, FLuc SDR ATP inconclusive and FLuc inh-2 0.79µM*.
COc1ccc(OCC(=O)Nc2nc(-c3ccc(Br)cc3)ns2)cc1 was read as FLuc SDR -ATP 14%, FLuc SDR ATP 8% and FLuc inh-2 -14%.
COC(=O)CNC(=O)N1CCC(OC2CCN(Cc3ccccc3)CC2)CC1 was read as HEK cytotox 7%, NIH3T3 tox -16%, FLuc inh-1 inactive and hNpr1 antagonist 2%.
Screening Cc1ccc(C(=O)NC2CCN(c3cc(-c4ccccc4)[nH]n3)C2)cc1C (centres undefined) returned HEK cytotox inconclusive, NIH3T3 tox inconclusive, FLuc inh-1 inactive and hNpr1 antagonist -14%.
`O=C(COc1ccc(NC(=O)C2CC2)cn1)NCc1ccccc1` gave HEK cytotox -1%, NIH3T3 tox -6%, FLuc inh-1 inactive and hNpr1 antagonist 0%.
`C1CCC(COCCc2noc(C3CCCNC3)n2)C1` (centres undefined) gave HEK cytotox -18%, NIH3T3 tox 1%, FLuc inh-1 inactive and hNpr1 antagonist -4%.
`COc1ccc(-c2ccccc2NC(=O)C2CCCN(Cc3ccc(F)c(F)c3)C2)cc1` (centres undefined) gave HEK cytotox -16%, NIH3T3 tox -4%, FLuc inh-1 inactive and hNpr1 antagonist 1%.
Screening Cc1ccc(-c2cc3c(=O)n(CCNC(=O)c4cccnc4)ccn3n2)c(C)c1 returned HEK cytotox inconclusive, NIH3T3 tox inconclusive, FLuc inh-1 8.9µM*, hNpr1 antagonist 5%, FLuc SDR -ATP 30%, FLuc SDR ATP inconclusive and FLuc inh-2 inconclusive.
Screening COc1ccc(C(=O)N2CCC[C@H]2c2nc(-c3ccc(OC)c(OC)c3)no2)c(OC)c1 returned HEK cytotox inconclusive, NIH3T3 tox -18%, FLuc inh-1 inactive and hNpr1 antagonist 4%.
For CC(=O)Nc1cccc(C(=O)NCCn2ccn3nc(-c4ccc(C)cc4C)cc3c2=O)c1 the results were HEK cytotox 40µM*, NIH3T3 tox inconclusive, FLuc inh-1 5µM*, hNpr1 antagonist -19%, FLuc SDR -ATP 31%, FLuc SDR ATP inconclusive and FLuc inh-2 9.9µM*.
Screening O=C(NCc1ccc(F)cc1)C1CCCN(c2nc3ncccc3o2)C1 (centres undefined) returned HEK cytotox -7%, NIH3T3 tox inactive, FLuc inh-1 inactive and hNpr1 antagonist 0%.
NC(=O)Cn1ccc2cc(OCC3CCN(C(=O)C4CC4)CC3)cnc21 was read as HEK cytotox -20%[172 µM], NIH3T3 tox inconclusive, FLuc inh-1 inconclusive and hNpr1 antagonist -1%[70.6 µM].
Screening Cc1ccc2sc(-c3ccc(N)cc3)nc2c1 returned FLuc SDR -ATP 3.1µM*, FLuc SDR ATP inconclusive and FLuc inh-2 0.28µM*.
`Cc1cccc(-n2ncc3c(N4CCCCCC4)ncnc32)c1` gave FLuc SDR -ATP 5µM*, FLuc SDR ATP inconclusive and FLuc inh-2 0.88µM*.
O=C(O)C1CN(Cc2ccc(-c3nc4cc(Cc5ccccc5F)ccc4s3)c(F)c2)C1 was read as FLuc SDR -ATP 15%[5.62 µM], FLuc SDR ATP 9%[5.62 µM] and FLuc inh-2 4%[5.62 µM].
For Cc1ccc(C(=O)Nc2ccc3oc(-c4cccnc4)nc3c2)c(Cl)c1 the results were FLuc SDR -ATP 17%, FLuc SDR ATP 15% and FLuc inh-2 inconclusive.
For CCCc1ccc2oc(C(=O)NCCc3nncn3CC)c(C)c2c1 the results were HEK cytotox inconclusive, NIH3T3 tox inconclusive, FLuc inh-1 3.5µM*, hNpr1 antagonist -16%, FLuc SDR -ATP 13%, FLuc SDR ATP 15% and FLuc inh-2 inconclusive.
CC(C)n1cc(CN(C)C(=O)c2cc(COc3ccccc3)on2)cn1 was read as HEK cytotox inconclusive, NIH3T3 tox inconclusive, FLuc inh-1 inconclusive and hNpr1 antagonist 0%.
For Fc1ccc(NCc2ccccc2-c2nnc(-c3ccccc3Cl)o2)cc1Cl the results were FLuc SDR -ATP 17%, FLuc SDR ATP 9% and FLuc inh-2 inconclusive.
`O=C(NCc1ccco1)c1cc(-c2ccccc2F)cc2c1OCCN2Cc1cccnc1` gave HEK cytotox inconclusive, NIH3T3 tox inconclusive, FLuc inh-1 inactive and hNpr1 antagonist -29%.
CC(C)c1cnc(C2CCCN(C(=O)OC(C)(C)C)C2)[nH]1 (centres undefined) was read as HEK cytotox -27%[172 µM] and NIH3T3 tox -22%[138 µM].
Screening COc1ccc(-c2cc3c(=O)n(CCNC(=O)c4cccc(N(C)C)c4)ccn3n2)cc1 returned HEK cytotox inconclusive, NIH3T3 tox -12%, FLuc inh-1 3.5µM*, hNpr1 antagonist -28%, FLuc SDR -ATP 28%, FLuc SDR ATP inconclusive and FLuc inh-2 inconclusive.

Screening data as filed in PubChem.
